TDP1 cell noCPT: qHTS for Inhibitors of human tyrosyl-DNA phosphodiesterase 1 (TDP1): qHTS in cells in absence of CPT. DT40 Tdp1-/- hTDP1 cells, no CPT, ATP luminescence, 48 h. Potency, µM (titrated, usually from 46.2 µM), for the others: at the top dose activity change, negative = growth inhibition, usual class: inhibitors. actives 15% (n = 420,000); further: potency means the concentration at half of the fitted maximal effect; nearly all actives have a fitted effect of over 55% in size
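Luminescent ATP content (CellTiter-Glo) served as the growth readout. Knockout chicken DT40 cells expressing human TDP1 were exposed to compounds without camptothecin for a minimum 48 hr at 37 °C.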
HT1080 IDH1KD tx: HT-1080 IDH1 knockdown cell toxicity (counter line); AID 686971; Potency, µM (titrated, usually from 46.1 µM), inactives show at the top dose activity, negative = toxicity, actives largely listed as cytotoxic; actives 2% (n = 360,000); HT-1080 IDH1 knockdown viability, ATP luminescence, 48 h;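 further: potency means the concentration at half of the fitted maximal effect; 0% = DMSO wells and -100% = cell-free medium wells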
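CellTiter-Glo luminescence after 48 h compound exposure at 37 degrees C of IDH1-knockdown HT-1080 cells in 5% FBS RPMI. %Activity scaled between DMSO wells and cell-free media wells, with curves fitted and assigned curve classes.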
IL1B secr inh: inflammasome signaling inhibition, IL-1 beta readout. AID 743279. THP-1 LPS/ATP IL-1B secretion, AlphaLISA, 16 h; stronger effect = lower value. actives 4.7% (n = 360,000). activity change, % at 57.5 µM; in the data active means activity change below about -50%; inconclusive means mostly about -30% to -49%
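THP-1 cells pretreated 1 hr with compounds (up to 57.5 uM final), then stimulated with LPS (250 ng/mL final) plus ATP (1.25 mM final); secreted IL-1B measured by AlphaLISA after 16 hr, decreased signal indicating inhibition.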
DT40 TDP1 CPT: DT40-hTDP1 cell growth loss with CPT; Potency, µM (doses to about 46.2 µM), inactives show at the top dose activity change, negative = growth inhibition, hits mostly inhibitors; actives 12% (n = 420,000); chicken DT40 Tdp1-/-;hTDP1 cells + 20 nM CPT, ATP luminescence, 48 h; further: potency means the concentration at half of the fitted maximal effect; nearly all actives have a fitted effect of over 55% in size
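Cell growth measured by CellTiter-Glo luminescence after a minimum 48 h, 37 C compound exposure with 20 nM CPT in Tdp1-knockout DT40 cells stably expressing hTDP1, seeded 400/well; qHTS titration format.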
ELG1 repair inh: blocks ELG1-dependent DNA repair in HEK293T cells. actives 2.3% (n = 330,000). HEK293T ELG1-luciferase reporter, luminescence, 16 h; DNA damage induced by 5-fluorouridine. AID 504467. Potency, µM (doses to about 46.1 µM), without a hit: top-dose activity change, negative = inhibition, usual class: inhibitors; further: potency means the concentration at half of the fitted maximal effect; nearly all actives have a fitted effect of over 55% in size
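DMSO vehicle served as the neutral condition. Each well held 2,000 cells given 5-fluorouridine plus compound; after 16 hr at 37 °C/5% CO2, ONE-Glo was added and luciferase measured 30 min later.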
HT1080-NT tox: kills 2HG-producing HT-1080-NT fibrosarcoma cells; actives 1.6% (n = 360,000); HT-1080-NT fibrosarcoma viability, CellTiter-Glo ATP luminescence, 48 h; AID 686970; Potency, µM (top dose mostly 46.1 µM), for the others: at the top dose activity, negative = less viability, hits mostly cytotoxic;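 further: NT is the 2HG producing partner of a matched IDH1 knockdown line; potency means the concentration at half of the fitted maximal effect; 0% = DMSO-treated cells and -100% = media-only wells without cells; nearly all actives have a fitted effect of over 55% in size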
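750 cells/well, RPMI + 5% FBS; 2 h settle, compound pin-transfer, 48 h at 37 degrees C. CellTiter-Glo 10 min RT, luminescence. Normalized to DMSO and media-only wells.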
* = called active by the depositor; ? = inconclusive; / = not tested or not shown; ! = not confirmed by another sample; [ ] = dose if it differs, or a comment. Rows were chosen to be rich in hits. Some 19% of all compounds tested hit in one or more screens of this group. Unless noted, the call rests on the fitted dose curve; in most records, active means well fitted curve in the direction sought with a large enough effect; inconclusive means small, poorly fitted or top-dose-only effect, or another doubt; inactive means no such curve, though single readings can be large; an effect the other way counts as inactive or inconclusive. Unless noted, on the % scale 0 is the no-effect control and ±100 the full control effect.

SMILES | TDP1 cell noCPT | HT1080 IDH1KD tx | IL1B secr inh | DT40 TDP1 CPT | ELG1 repair inh | HT1080-NT tox
Cc1ccc2c(c1)CN(CCNC(=O)c1n[nH]c3c1CCCC3)CC(C)O2 (stereo not given) | -13% | / | / | ? | / | /
COc1ccc(N(CC(=O)N2CCN(c3ccccc3)CC2)S(=O)(=O)c2c(C)nn(C)c2C)cc1 | ? | / | / | 4% | / | /
COc1cccc(CNC(=O)c2ccc(-c3nc(CS(=O)(=O)c4ccccc4)c(C)o3)cc2)c1 | 23µM* | / | / | ? | / | /
CNC[C@@H](C)NC[C@@H](Cc1ccccc1)NCCc1ccccc1 | 4.6µM* | -22% | ? | 8.2µM* | 6% | ?
COc1ccc(OC)c(NC(=O)CSc2nncc(=O)n2N)c1 | 2% | 6% | -4 | 5% | -5% | -4%
CC(=O)c1cccc(-c2ccnc3c2CC(C(=O)NCC2CCOCC2)O3)c1 (stereo not given) | 2.9µM* | ? | 20 | 3.7µM* | / | ?
c1ccc(Nc2ncnc3c2oc2ccccc23)cc1 | ? | 2% | -1 | 10µM* | / | 0%
O=C1CSC(c2nn(-c3ccccc3)cc2-c2cc3ccccc3oc2=O)N1Cc1ccco1 (stereo not given) | ? | 1%[9.24 µM] | -14 | ? | ? | ?
CN(CC1CCN(CCc2cccc(C(F)(F)F)c2)CC1)C(=O)c1ccc(F)cc1F | ? | -10% | -51* | ? | -10% | -2%
CCOC(=O)c1ccccc1NC(=O)CN(c1ccc(OCC)cc1)S(C)(=O)=O | / | / | / | / | 15% | /
CCc1nnc(NC(=O)c2cc(Cl)ccn2)s1 | 2.6µM* | ? | 53 | 2.9µM* | ? | -28%
COc1ccc(Nc2nc(S(=O)(=O)c3ccc(C)cc3)c(Cl)s2)cc1 | ? | 23µM* | -91* | ? | -24% | 23µM*
COc1ccc(C(NC(=O)c2ccc(-c3ccccc3)cc2)c2ccccc2)cc1 (stereo not given) | 13µM* | -3% | 5 | 13µM* | 0% | -2%
C=CCn1c(SCC(=O)NCc2ccco2)nnc1-c1ccc2ccccc2n1 | 18µM* | -11% | 0 | ? | ? | -5%
O=C1c2ccccc2C(=O)N1OS(=O)(=O)c1ccccc1 | / | / | / | / | 11% | /
CCOc1ccc(N(CC(=O)Nc2cc(Cl)ccc2C)S(C)(=O)=O)cc1 | 23µM* | ? | 19 | ? | -18% | ?
COC(=O)c1ccc(-c2cccc3c2OC(CNC(=O)/C=C/c2ccc(OC)c(OC)c2)C3)nc1 (stereo not given) | -20% | / | / | ? | / | /
CCOC(=O)Cc1ccc(NC(=O)NCc2cccn2Cc2ccccc2)cc1 | 21µM* | / | / | 13µM* | / | /
COc1ccc(CNC(=O)c2cnc3sc(N4CCOCC4)nn3c2=O)cc1 | -24% | / | / | -10% | / | /
O=C(CCN1C(=O)/C(=C/c2ccccc2Cl)SC1=S)NCCc1ccc(O)cc1 | 9.2µM* | 8% | ? | ? | 16% | 11%
COC(=O)c1nc2n(n1)C(c1cccc(Cl)c1)C1=C(CCCC1=O)N2 (stereo not given) | -13% | 4% | -2 | -24% | ? | -8%
CCNc1nc(NC#N)nc(SCC(=O)OCC)n1 | 1% | 23% | 6 | 5% | -3% | 15%
CCCCNC(=O)C1(C)CCCCN1C(=O)c1c(F)ccc(C)c1F (stereo not given) | -17% | 19% | 8 | 2% | / | 2%
COc1ccc(NC(=O)c2cc3c(=O)n(Cc4cccnc4)ccc3nc2C)cc1Cl | -26% | / | / | -18% | / | /
COc1cc(C(=O)N2CCN(c3ccccc3OC)CC2)c([N+](=O)[O-])cc1OC | ? | -24% | 28 | -24% | -8% | -20%
SMILES | TDP1 cell noCPT | HT1080 IDH1KD tx | IL1B secr inh | DT40 TDP1 CPT | ELG1 repair inh | HT1080-NT tox
C=CCn1c(SCC(=O)Nc2cccc(S(N)(=O)=O)c2)nc2sc(C)c(C)c2c1=O | ? | ? | -61* | ? | ? | -8%
Nc1nonc1-n1nnc(C(=O)N/N=C\c2cccc(Cl)c2)c1CN1CCOCC1 | 0% | -13% | 28 | -4% | -2% | -1%
Cc1ccc(-n2c(-c3ccccc3)nnc2-c2cccs2)cc1 | -6% | 3% | 0 | ? | -4% | 0%
CN(C(=O)CCc1ccccc1F)C1CCCN(Cc2ccccc2F)C1 (stereo not given) | 16µM* | -10% | -9 | 18µM* | -4% | 0%
CCOc1cc(NC(=O)c2ccccn2)c(OCC)cc1NC(=O)c1ccccc1 | 21µM* | 12% | 3 | ? | ? | 18%
O=C(O)CN1C(=O)/C(=C\c2cc([N+](=O)[O-])ccc2OCc2ccccc2Cl)SC1=S | 0% | 6% | 0 | -13% | ? | 8%
O=c1c2c(nc3cc(-c4cccc(Cl)c4)[nH]n13)CCC2 | ? | 1% | 20 | ? | ? | 2%
CCN(C(=O)COC(=O)CCC1CCCC1)c1c(N)n(Cc2ccccc2)c(=O)[nH]c1=O | -7% | 5% | 8 | -23% | 23% | 3%
Cc1c(C(=O)NCCN2CCOCC2)cnn1-c1nccc(-c2cc3ccccc3o2)n1 | -18% | / | / | -17% | / | /
Cc1c(Cl)cccc1N=Cc1ccc([N+](=O)[O-])s1 | ? | 10µM* | -102* | ? | ? | 13µM*
CCOC(=O)c1ccc(N2C=C(C(=O)OC)C(c3ccc(OC)c(O)c3)C(C(=O)OC)=C2)cc1 | -13% | -19% | ? | ? | ? | -8%
COc1ccc(-c2cc(NC=O)c3ncc(-c4cccc(OC)c4)n3c2)cc1 | 5.2µM* | 9.2µM* | 89 | 5.8µM* | / | ?
CCN(CC)S(=O)(=O)c1ccc(N2CCN(C)CC2)c(NC(=O)COc2ccc(F)cc2Cl)c1 | 16µM* | -1% | -3 | ? | ? | -4%
COc1cc(-c2[nH]ncc2CN2CCSCC2)cc(OC)c1OC | 15µM* | -6% | 102 | ? | ? | -1%
C#CCOCCOCCOCCNc1nc(N2CCN(C(=O)CCCCCCCCCCNC(=O)[C@H]([C@@H](C)CC)n3cc(CCCCCN)nn3)CC2)nc(N2CCN(C(=O)CCCCCCCCCCNC(=O)[C@@H]([C@H](C)O)n3cc(C)nn3)CC2)n1 | ? | ? | -68* | 16µM* | ? | ?
COc1cc(C2Nc3c(F)cccc3C3C=CCC32)cc(Br)c1OC (stereo not given) | ? | 3% | 5 | 1% | 2% | 28%
COc1cc(/C=N/NC(=O)NC23CC4CC(CC(C4)C2)C3)ccc1OCC(N)=O | 8.2µM* | 2% | -8 | ? | ? | -5%
Cc1occc1C(=O)Nc1cccc([N+](=O)[O-])c1C | 10% | 1% | ? | -19% | -20% | 11%
COc1ccc2cc(CCNS(=O)(=O)c3ccc(C)cc3)c(=O)[nH]c2c1 | 9.2µM* | / | / | -22% | / | /
COc1cccc(OCc2nc3ccccc3n2Cc2ccccc2)c1 | 18µM* | / | / | ? | / | /

Bioassay records as filed in PubChem.
